# Sampled rows, rich in hits. Any-hit rate of the full collection: about 2.3%.
# JMJD2E inh – qHTS Assay for Inhibitors of Human Jumonji Domain Containing 2E (JMJD2E) | JMJD2E catalytic domain, FDH-coupled NADH fluorescence (FDH is formaldehyde dehydrogenase) | Potency, µM (highest dose often 57.1 µM), for the others: top-dose activity change, negative = inhibition, actives largely listed as inhibitors | 1.6% of 230,000 active | AID 2147, 2009; active means well fitted inhibition curve with a large enough effect, not every such curve was filed as active; inconclusive means small, poorly fitted or top-dose-only effect, or another doubt; inactive means no such curve, though single readings can be large or run the other way;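 further: potency means the concentration at half of the fitted maximal effect; 0% = wells with enzyme and -100% = buffer wells without enzyme; nearly all actives have a fitted effect of over 50% in size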
# Target sequence (B2RXH2 1-337 limits assumed): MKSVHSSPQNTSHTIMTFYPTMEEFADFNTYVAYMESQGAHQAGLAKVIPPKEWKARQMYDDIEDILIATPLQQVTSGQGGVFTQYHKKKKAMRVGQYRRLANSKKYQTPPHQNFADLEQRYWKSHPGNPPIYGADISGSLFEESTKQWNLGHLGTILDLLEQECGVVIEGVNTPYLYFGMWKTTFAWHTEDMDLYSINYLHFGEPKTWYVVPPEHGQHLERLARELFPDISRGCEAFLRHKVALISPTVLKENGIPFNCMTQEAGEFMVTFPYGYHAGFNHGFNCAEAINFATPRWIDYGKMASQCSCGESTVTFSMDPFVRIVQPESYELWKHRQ
# VDR inh – Inhibitors of the vitamin D receptor (VDR): qHTS; Potency, µM, for the others: max response, negative = inhibition, usual class: inhibitors; VDR-SRC2-3 peptide fluorescence polarization, 2 h; 0.93% of 400,000 active; AID 504847, 2011; further: potency means the concentration at half of the fitted maximal effect; on the % scale 0 is the no-effect control and ±100 the full control effect
# Target sequence (P11473 whole entry, looked up): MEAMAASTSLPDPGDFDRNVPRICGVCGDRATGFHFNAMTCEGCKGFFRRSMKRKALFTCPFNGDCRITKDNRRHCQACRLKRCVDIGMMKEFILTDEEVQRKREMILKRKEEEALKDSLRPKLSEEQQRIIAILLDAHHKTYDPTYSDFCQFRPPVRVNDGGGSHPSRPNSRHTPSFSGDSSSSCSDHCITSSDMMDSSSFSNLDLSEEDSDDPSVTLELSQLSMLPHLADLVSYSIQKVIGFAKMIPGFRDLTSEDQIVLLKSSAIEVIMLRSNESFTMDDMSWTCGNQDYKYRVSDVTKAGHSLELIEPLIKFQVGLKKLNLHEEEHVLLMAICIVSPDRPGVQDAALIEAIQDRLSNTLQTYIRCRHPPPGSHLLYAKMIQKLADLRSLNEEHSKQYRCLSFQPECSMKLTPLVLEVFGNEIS
#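 Fluorescence polarization assay measuring small-molecule disruption of VDR binding to the coregulator peptide SRC2-3. Compounds were pin-transferred (23 nl) into the reagent mix and incubated 2 h at room temperature before reading.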
# HTT ATP protect – qHTS Multiplex Assay to Identify Dual Action Probes in a Cell Model of Huntington: Cytoprotection (ATP); Potency, µM (doses to about 56.4 µM), for the others: cytoprotection (ATP increase), most hits filed as activators; 0.14% of 230,000 active; PC12 HTT-Q103 induced, cytoprotection, ATP luminescence, 40 h; further: potency means the concentration at half of the fitted maximal effect; % of control where 0% means no effect; nearly all actives have a fitted effect of over 45% in size
#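 Quantitative HTS on tebufenozide-induced (100 nM) PC12 cells expressing HTTQ103 exon 1–GFP; compounds tested as a concentration series; survival measured via cellular ATP.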
# Coupling enz – qHTS Assay for Inhibitors of Fructose-1,6-bisphosphate Aldolase from Giardia Lamblia: Coupling assay counterscreen. activity change, negative = inhibition, % at 58.2 µM, hits read low. coupling enzyme system counterscreen, AmpLite Red fluorescence. 0.67% of 290,000 active; in the data active means activity change below about -30%; further: on the % scale 0 is the no-effect control and ±100 the full control effect
#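 Final compound at 57.5 uM, incubated 10 min at RT with coupling enzyme reagent (glyceraldehyde-3-phosphate), then 20 min with substrate and AmpLite Red detection. Fluorescence read at 525/598 nm; tests interference with the coupling assay, not aldolase inhibition.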
# HttQ103 aggreg – qHTS Multiplex Assay to Identify Dual Action Probes in a Cell Model of Huntington: Aggregate Formation (GFP). PC12 HttQ103-GFP aggregates, Acumen cytometry, 40 h. Potency, µM (titrated, usually from 46.1 µM), for inactives: top-dose activity change, negative = inhibition, most hits filed as inhibitors. 1.1% of 220,000 active; further: potency means the concentration at half of the fitted maximal effect; on the % scale 0 is the no-effect control and ±100 the full control effect; nearly all actives have a fitted effect of over 60% in size
#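 Aggregates are detected as GFP objects 1–25 µm with signal 6 STDEV over background in lysates of induced PC12 cells. These carry Huntingtin exon 1 with 103 glutamines fused to GFP under an ecdysone promoter; compounds titrated.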
# RGS12 GoLoco inh – qHTS Assay for Inhibitors of RGS12 GoLoco Motif Activity (Red Fluorophore) | Potency, µM (doses to about 61.6 µM), without a hit: top-dose activity, negative = inhibition, actives largely listed as inhibitors | 0.44% of 230,000 active | Gai1:RGS12 GoLoco peptide FP, rhodamine, 10 min; active means well fitted inhibition curve with a large enough effect, not every such curve was filed as active; inactive means no such curve, though single readings can be large or run the other way; further: potency means the concentration at half of the fitted maximal effect; on the % scale 0 is the no-effect control and ±100 the full control effect; nearly all actives have a fitted effect of over 30% in size
# Active calls of the source: *; u = inconclusive; x = no result given; [ ] = dose if it differs, or a comment. Unless noted, the call rests on the fitted dose curve; in most records, active means well fitted curve in the direction sought with a large enough effect; inconclusive means small, poorly fitted or top-dose-only effect, or another doubt; inactive means no such curve, though single readings can be large; an effect the other way counts as inactive or inconclusive.
SMILES,JMJD2E inh,VDR inh,HTT ATP protect,Coupling enz,HttQ103 aggreg,RGS12 GoLoco inh
C[C@]12Cc3cn4c(nc3C=C1CCC1C2CC[C@@]2(C)[C@H]1CC[C@@]2(O)C#N)nc1ccccc14 (stereo partly drawn),-18%,u,x,x,x,17%
OC[C@H]1CCCN2CCCC[C@@H]12,x,x,8%,x,x,x
Nc1ccc2nonc2c1[N+](=O)[O-],6%,-16%,-9%,-16,-15%,14µM*
O=C(CCl)c1ccc(Oc2ccc(C(=O)CCl)cc2)cc1,x,7.1µM*,-22%,x,11%,x
O=C(c1ccc(Cl)cc1)C1CCCN(Cc2cccc3cnccc23)C1 (stereo not drawn),8%,u,-25%,1,20µM*,13%
O=c1[nH]c(=S)n(-c2ccccc2F)c(O)c1C=Nc1ccc(N2CCOCC2)cc1,-14%,-2%,-56%,-1,u,53%
Cc1ccc(S(=O)ON2CCC(C(=O)O)(c3ccccc3)CC2)cc1 (stereo not drawn),x,x,15%[10 µM],x,x,10%[14.2 µM]
CCOc1ccccc1N=C1SCCCN1C,-12%,12%,13%[10 µM],1,-12%,3.5µM*
CC(C)[C@]1(NC(=O)[C@@H]2C=C3c4cccc5[nH]cc(c45)C[C@H]3N(C)C2)O[C@@]2(O)C3CCCN3C(=O)[C@H](Cc3ccccc3)N2C1=O (stereo partly drawn),u,x,-12%[1.9 µM],-32*,x,-4%
O=c1cc(C(F)(F)F)c2cc3c4c(c2o1)CCCN4CCC3,-10%,-11%,-7%[10 µM],-2,u,13µM*
CCc1ccc(-n2c(O)c(/C=N/NC(=O)c3ccncc3)c(=O)[nH]c2=O)cc1,11µM*,10%,1%[10 µM],4,-18%,14%
O=c1c(O)c(-c2ccc(O)c(O)c2)oc2cc(O)cc(O)c12,14µM*,-16%,u,-1,-26%,-1%
CC(=O)Nc1ccc(N(C(=O)Cn2nnc3ccccc32)C(C(=O)NC2CCCC2)c2ccc(O)c(O)c2)cc1 (stereo not drawn),7.9µM*,12%,-5%[10 µM],-2,2%[9.22 µM],4%
CCCC(C)C1(CC)C(=O)NC(=S)NC1=O (stereo not drawn),x,6%,-11%,2,3%,4%
CCCc1cc2c(n1Cc1cccc(Cl)c1)C(C)C1CN(C(=O)c3ccccc3)C(C)(C(=O)OC)C21 (stereo not drawn),-7%,x,-34%,-10,x,68%
CSc1nc(N)c(N=Nc2ccc([As](=O)(O)O)cc2)c(=O)[nH]1,-15%,50µM*,1%[10 µM],1,-14%[9.22 µM],-10%
CC(Cc1cccc(C(F)(F)F)c1)NCCCc1ccccc1 (stereo not drawn),x,-5%,-30%,x,x,-4%
CCN1C[C@@]2(COC)CCC(OC)[C@]34C5C[C@]6(O)[C@@H](OC)C[C@](OC(C)=O)(C([C@H](OC)C23)[C@H]14)C5[C@H]6OC(=O)c1ccc(OC)cc1 (stereo partly drawn),x,11%,x,-1,x,x
C=C1C/C(=C\C)C(=O)O[C@@H]2CCN3CC=C(COC(=O)[C@]1(C)O)[C@H]23,x,x,-37%,x,x,x
CC(=O)Oc1c(C)cccc1C(=O)O,u,-4%,x,-5,x,3%
COc1ccc(C[C@@H]2NC[C@H](O)[C@H]2OC(C)=O)cc1,x,x,-75%,x,x,x
O=C(CCl)c1ccc(Cl)cc1Cl,x,x,-104%,x,x,-1%
COc1cc2c3cc1Oc1c(OC)c(OC)cc4c1[C@@H](Cc1ccc(OC(=O)c5ccc([N+](=O)[O-])cc5)c(c1)Oc1ccc(cc1)C[C@@H]3N(C)CC2)N(C)CC4,x,u,x,-6,x,x
c1ccc2cc3c(cc2c1)-c1cccc2cccc-3c12,x,x,-27%,x,x,5%
CC(C)C[C@H]1C(=O)N2CCCC2[C@]2(O)O[C@](NC(=O)[C@@H]3C=C4c5cccc6[nH]c(Br)c(c56)C[C@H]4N(C)C3)(C(C)C)C(=O)N12 (stereo partly drawn),u,18µM*,u,x,14%,-8%
SMILES,JMJD2E inh,VDR inh,HTT ATP protect,Coupling enz,HttQ103 aggreg,RGS12 GoLoco inh
C[C@H](NC(=O)[C@@H](N)Cc1ccc(O)cc1)C(=O)N[C@@H](Cc1ccccc1)C(=O)N[C@@H](Cc1ccccc1)C(N)=O,x,1%,-19%,x,x,2%
CNCCc1c[nH]c2ccc(O)cc12,22µM*,-5%,-17%[1.9 µM],-5,x,8%
CNS(=O)(=O)c1ccc(-c2ccc(C=C3C(=O)NC(=O)NC3=O)o2)cc1,x,45µM*,x,0,x,x
Cc1cc2c(C(F)(F)F)cc(=O)oc2c2c1NCCC2,1%,-1%,0%,8,10%,2%
Cc1ccccc1C(O)(Cc1ccccc1)C1CN2CCC1CC2 (stereo not drawn),14%,16%,3.2µM*,-1,-2%[9.22 µM],2%
C=CCCN1C[C@@H]2C[C@H](C1)c1cccc(=O)n1C2,x,x,7%,x,x,x
Cc1cccc(-n2c(O)c(/C=C3/C(c4ccccc4)=Nc4ccccc43)c(=O)[nH]c2=O)c1,u,89µM*,-36%[10 µM],6,-11%[9.22 µM],89%
O=c1cc(-c2ccc(O)c(O)c2)oc2cc(O)cc(O)c12,13µM*,-24%,u,-3,-32%[9.22 µM],5%
CC(CO)NC(=O)C1C=C2c3cccc4[nH]cc(c34)CC2N(C)C1 (stereo not drawn),x,u,-46%,x,1%,-23%
CC(=O)OC1C[C@@]2(C)C(c3ccoc3)C[C@H]3O[C@@]32[C@@]2(C)C(=O)C(O)=C3C(C)(C)C(=O)C=C[C@]3(C)C12 (stereo partly drawn),7%,4µM*,-337%,-3,x,8%
CCCCCCNC(=O)N[C@H](Cc1ccc(O)cc1)C(=O)NCCC[C@H]1CN2C(=NC[C@H]2CCC)N1CC1CCC1,u,x,-10%[10 µM],2,11%[9.22 µM],14µM*
Cc1ccccc1CN1CCN(C(=O)Cc2ccccc2)CC1,u,0%,x,3,x,-6%
COC[C@H]1OC(=O)c2coc3c2[C@@]1(C)C1=C(C3=O)[C@H]2CCC(=O)[C@@]2(C)C[C@H]1OC(C)=O,11µM*,32µM*,-42%,-27,x,-1%
CC(=O)Nc1cccc([As](=O)(c2cccc(NC(C)=O)c2)c2cccc(NC(C)=O)c2)c1,-2%,-9%,4%[10 µM],3,-12%[9.22 µM],5µM*
CC[C@H](CO)NC(=O)[C@@H]1C=C2c3cccc4c3c(cn4C)C[C@@H]2N(C)C1,x,x,-5%[1.9 µM],x,x,x
COCCCn1c(N)c(C(=O)NCc2ccco2)c2nc3ccccc3nc21,u,2%,-56%[10 µM],-35*,25%[9.22 µM],7%
[O]=[Sb]([OH])([OH])[c]1ccccc1,x,79µM*,x,x,x,x
N[C@@H](CP(=O)(O)O)C(=O)O,x,x,-9%[10 µM],x,x,3%[14.2 µM]
CNCCc1c[nH]c2ccccc12,u,-9%,-68%,3,u,11%
CC(=NCc1ccco1)c1c(O)n(C)c(=O)n(C)c1=O,2%,13%,-15%[0.074 µM],2,16µM*,-14%

# Screening results from PubChem.
